This is a sample that favours compounds with a hit; in the whole collection about 11% have one here.
JMJD2A Tudor inh = qHTS Assay for Inhibitors of JMJD2A-Tudor Domain. Potency, µM (titrated, usually from 114 µM), actives largely listed as inhibitors. AID 504339, 2011. Lysine-specific demethylase 4A (Homo sapiens), O75164. 390,000 tested, 4.4% active. AlphaScreen JMJD2A-Tudor / H3K4me3 peptide binding; also: nearly all actives have a fitted effect of over 50% in size
BAZ2B block = qHTS Assay for Inhibitors of BAZ2B; AlphaScreen BAZ2B-H3K14Ac peptide displacement; Potency, µM (doses to about 114 µM), most hits filed as inhibitors; 360,000 tested, 4.4% active; also: nearly all actives have a fitted effect of over 60% in size
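AlphaScreen displacement: compounds (up to 110uM) incubated 30 min at room temperature with a preformed 50 nM BAZ2B/50 nM biotinylated H3K14Ac peptide complex in PBS pH 7.4 with Tween-20. Donor and acceptor beads at 10 ug/mL final added, 20 min light-protected before reading.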
G9a block = qHTS Assay for Inhibitors of Histone Lysine Methyltransferase G9a; Histone-lysine N-methyltransferase EHMT2 (Homo sapiens), Q96KQ7; G9a H3K9 monomethylation, AlphaScreen, 2 h; Potency, µM (doses to about 102 µM), actives largely listed as inhibitors; 350,000 tested, 8.8% active; AID 504332, 2011; also: nearly all actives have a fitted effect of over 75% in size
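Methyltransferase reactions run at room temperature for 2 h (20 nM enzyme, 500 nM biotin-H3K9 peptide, 20 uM SAM) after a 15 min compound preincubation; product detected by AlphaScreen beads and anti-H3K9me1 antibody.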
HP1b chromo inh = HTS for Inhibitors of HP1-beta Chromodomain Interactions with Methylated Histone Tails; Chromobox protein homolog 1 (Homo sapiens), P83916; AlphaScreen HP1-beta / biotin-H3K9me3 peptide binding; Potency, µM (highest dose often 114 µM), actives largely listed as inhibitors; 390,000 tested, 0.56% active; also: nearly all actives have a fitted effect of over 70% in size
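HP1-beta protein (50 nM final) preincubated 30 min at room temperature with biotinylated H3(1-18)K9me3 peptide (50 nM) in PBS pH 7.4, 0.01% Tween-20, then compound added for 30 min. AlphaScreen streptavidin donor/nickel chelate acceptor beads (10 ug/mL final), 30 min dark, luminescence read.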
L3MBTL1 block = qHTS Assay for the Inhibitors of L3MBTL1. Lethal(3)malignant brain tumor-like protein 1 (Homo sapiens), Q9Y468. AlphaScreen L3MBTL1–H3K9me1 peptide binding. Potency, µM (titrated, usually from 57.1 µM), usual class: inhibitors. 230,000 tested, 0.66% active. AID 485360, 2010; also: nearly all actives have a fitted effect of over 60% in size
Target sequence (Q9Y468 whole entry, looked up): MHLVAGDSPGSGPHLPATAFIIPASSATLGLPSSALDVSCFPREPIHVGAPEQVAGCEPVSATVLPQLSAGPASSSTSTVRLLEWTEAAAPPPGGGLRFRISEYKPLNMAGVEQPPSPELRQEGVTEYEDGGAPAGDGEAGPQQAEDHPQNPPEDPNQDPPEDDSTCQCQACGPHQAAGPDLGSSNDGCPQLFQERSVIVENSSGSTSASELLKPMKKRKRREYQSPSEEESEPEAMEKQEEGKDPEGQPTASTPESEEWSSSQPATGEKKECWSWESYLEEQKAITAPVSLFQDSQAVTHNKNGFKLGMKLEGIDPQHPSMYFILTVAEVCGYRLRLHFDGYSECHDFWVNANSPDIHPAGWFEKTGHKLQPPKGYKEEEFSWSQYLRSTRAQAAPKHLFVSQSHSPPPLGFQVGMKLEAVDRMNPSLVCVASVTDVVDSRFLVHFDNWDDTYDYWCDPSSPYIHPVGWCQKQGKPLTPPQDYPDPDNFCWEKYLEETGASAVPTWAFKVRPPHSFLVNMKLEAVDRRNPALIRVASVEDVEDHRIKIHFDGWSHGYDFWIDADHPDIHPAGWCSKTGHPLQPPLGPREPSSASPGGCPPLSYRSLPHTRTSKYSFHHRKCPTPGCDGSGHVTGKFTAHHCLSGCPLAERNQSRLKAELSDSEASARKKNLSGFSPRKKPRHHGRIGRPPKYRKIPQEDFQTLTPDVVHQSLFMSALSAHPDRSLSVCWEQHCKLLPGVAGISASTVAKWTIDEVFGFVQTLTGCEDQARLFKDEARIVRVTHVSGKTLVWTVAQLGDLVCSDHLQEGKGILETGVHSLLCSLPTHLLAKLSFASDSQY
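L3MBTL1 50 nM + b-AHA-H3(1-15)K9me1 75 nM, 30 min RT; compound added, 30 min RT; streptavidin donor/Ni-chelate acceptor beads 10 ug/mL each final, 30 min RT dark; AlphaScreen read.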
Numbers stand for hits; - = inactive; ? = inconclusive; . = no result shown; [ ] = dose if it differs, or a comment. Calls follow the shape of the dose curve; as a rule, active = well fitted inhibition curve with a large enough effect; inconclusive = small, poorly fitted or top-dose-only effect; inactive = no such curve, though single readings can be large or run the other way.

SMILES	JMJD2A Tudor inh	BAZ2B block	G9a block	HP1b chromo inh	L3MBTL1 block
O=C(O)c1cccc(S(=O)(=O)N2CCN(C(c3ccccc3)c3ccccc3)CC2)c1	-	?	35.5µM	-	-
Cc1ccc(C(=O)COC(=O)CN2C(=O)C3C4CCC(C4)C3C2=O)cc1[N+](=O)[O-] (stereo unspecified)	-	-	45µM	-	-
Cc1ccc(S(=O)(=O)N2CCN(c3nc(-c4ncccn4)nc4ccccc34)CC2)cc1	?	.	.	-	.
CCCOc1ccc(CNC(=O)CN2C(=O)c3cccnc3Oc3ccc(C)cc32)cc1	-	-	-	-	.
C=CCSc1nc(N)c(NC(=O)c2ccco2)c(=O)[nH]1	-	.	.	-	.
COc1ccccc1CN1CCN(C(=O)c2cccc3ccccc23)CC1	20µM	.	.	?	.
COc1ccc(CN2CCNC(=O)C2CC(=O)NCCc2cnccn2)cc1C (stereo unspecified)	-	-	79µM	-	.
O=C1CC(c2ccc3c(c2)OCO3)c2cc(O)ccc2O1 (stereo unspecified)	.	.	10µM	.	.
COc1ccccc1C(=O)NCCC(=O)N(C)CC(=O)Nc1ccc(N2CCOCC2)cc1	-	-	45µM	-	-
CN1CCC(NC(=O)Nc2ccc(Br)cc2)CC1	-	-	.	-	-
COc1ccc(-c2ccc(OC)c([C@H]3[C@@H]4C=CCC[C@@]4(C)C(=O)N3Cc3ccccc3)c2)cc1OC	?	?	-	-	.
COc1cccc(N2CCN(c3ncnc4c3[nH]c3ccc(F)cc34)CC2C)c1 (stereo unspecified)	?	?	17.8µM	?	-
O=C(Nc1ccccc1F)c1ccc2ncsc2c1	-	-	45µM	-	.
CC(C)c1ccc(NC(=O)CN2C(=O)COc3ccc(S(=O)(=O)N4CCCCCC4)cc32)cc1	-	-	-	-	.
COc1ccc2[nH]c(O)c(N=NC(=O)c3ccc(NS(=O)(=O)c4cccs4)cc3)c2c1	?	50.1µM	-[12.7 µM]	-	-
O=C(CN1CCCCC1)N/N=C/c1ccc(Cl)cc1Cl	-	-	.	-	-
O=C(O)c1csc(N/N=C/c2ccc(Br)cc2)n1	-	79µM	35µM	-	-
COc1ccc2c(C(=O)NCCCCO)c(-c3ccc(S(C)(=O)=O)cc3)sc2c1	-	.	.	-	-
Nc1cc(=O)nc(SCC(=O)Nc2ccc(F)cc2)n1CCc1ccccc1	-	-	-	-	.
O=C1c2ccccc2C(=O)c2c(NCCCN(CCO)CCO)cccc21	39.8µM	28.2µM	44.7µM	25.1µM	?
CN(C)c1ccc(NC(=S)NC23CC4CC(CC(C4)C2)C3)cc1	?	-	?	?	.
CC1(C)OC(=O)C2(Cc3ccccc3N3CCCC32)C(=O)O1 (stereo unspecified)	?	.	.	-	.
COc1ccc(N2CCN(Cc3nc4c(c(=O)[nH]c(=O)n4C)n3CC(C)C)CC2)cc1	-	-	25µM	-	.
Fc1ccc(-c2cc(C(F)(F)F)n3ncnc3n2)cc1	?	-	13µM	-	.
CCN(CC)CCNC(=O)c1ccc2c(=O)n(C3CCCC3)c(=S)[nH]c2c1	-	?	20µM	-	-
SMILES	JMJD2A Tudor inh	BAZ2B block	G9a block	HP1b chromo inh	L3MBTL1 block
N#C/C(=C(/O)CCl)c1nnc2n1CCCCC2	20µM	79.4µM	-	-	.
c1ccc(COc2ccc(OCCCCN3CCCC3)cc2)cc1	1.41µM	56.2µM	22.4µM	?	?
Cc1ccc(C)c(S(=O)(=O)N2C(=S)NC(=O)C2CC(C)C)c1 (stereo unspecified)	-	-	?	-	.
O=C(Cc1ccc(F)cc1)OCN1C(=O)c2ccccc2C1=O	-	79µM	28µM	-	.
COc1cccc(/C=C2\SC(=S)N(CCCC(=O)Nc3ccc(C(=O)O)cc3)C2=O)c1	?	?	.	-	.
CCOC(=O)c1ccc2nc(C)c3c(c2c1)OC(C)C3 (stereo unspecified)	-	-	-	-	-
Cc1ccc2nc(SC(Cc3cc(Cl)ccc3Cl)C(=O)O)[nH]c2c1 (stereo unspecified)	-	-	-	-	.
CCOC(=O)N1CCN(C2=C(NS(=O)(=O)c3ccc(NC(C)=O)cc3)C(=O)c3ccccc3C2=O)CC1	?	44.7µM	28.2µM	-	.
Clc1ccccc1CNCCCSc1nnnn1-c1ccccc1	-	-	-	-	.
COc1cc(CN2CCN(c3ccc(C)cc3)CC2)cc([N+](=O)[O-])c1O	-	?	-	-	-
COc1ccc(C=C2C(=O)c3ccccc3C2=O)cc1O	?	10µM	13µM	?	.
CCN(C(=O)CN1CCN(C)CC1)c1cccc2ccccc12	1.8µM	32µM	1.8µM	?	-
CCOc1ccc(C(=O)Nc2cc(-c3cn4cccnc4n3)ccc2C)cc1OCC	-	-	-	-	.
Cc1cc(F)ccc1NC(=O)Cn1c(=O)ccc2cc(S(=O)(=O)N3CCC(C)CC3)ccc21	-	-	-	-	.
O=C1/C(=C/c2c[nH]c3ccccc23)CCC/C1=C\c1c[nH]c2ccccc12	-	?	?	-	-
CCC(C(=O)Nc1ccc(C(=O)OC)cc1)n1c(=O)c(-c2ccccc2NC(C)=O)nc2ccccc21 (stereo unspecified)	-	?	?	-	.
CN1CCc2c(sc3c2c(=O)n(-c2ccccc2)c2nnc(SCc4ccc(F)cc4)n32)C1	-	.	.	-	.
CN(CCCOc1ccccc1Br)Cc1ccccc1	-	-	-	-	-
O=C(CSc1ccc(Br)c2cccc(Cl)c12)Nc1ccc(S(=O)(=O)Nc2nccs2)cc1	?	-	31.6µM	-	-
Cc1ccc(-c2csc(NC(=O)c3cccc(N4C(=O)CCC4=O)c3)n2)o1	79µM	-	8.9µM	-	-
CN1c2ccccc2C(C)(C)C12C=Nc1c(cc(N3CCOCC3)c3ccccc13)O2 (stereo unspecified)	?	?	44.7µM	-	-
CSc1ccc(/C=N/NC(=O)c2cc(O)cc(O)c2)cc1	-	-	-	-	-
O=C1Nc2ccccc2C1Cc1ccc(OC(F)(F)F)cc1 (stereo unspecified)	-	-	-	-	.
Oc1ccc2ccccc2c1SSc1c(O)ccc2ccccc12	.	.	6.7µM	.	.
CCSc1ncc(Cl)c(C(=O)N(Cc2ccc(N(C)C)cc2)Cc2ccco2)n1	17.8µM	10µM	12.6µM	?	.
SMILES	JMJD2A Tudor inh	BAZ2B block	G9a block	HP1b chromo inh	L3MBTL1 block
O=C(CSc1nc2ccccc2[nH]1)N/N=C/c1ccncc1	-	-	-	-	-
N#CC1=C(N)C(C#N)(C#N)C(c2cccnc2)C2CCCC=C12 (stereo unspecified)	.	-	45µM	.	-
CN1CCN(C(=S)C(=O)Nc2ccc(Br)cc2)CC1	89.1µM	-	2.51µM	?	-
Cc1ccc(S(=O)(=O)Nc2cc(C)c(O)cc2C)cc1	-	-	50.1µM	-	-
Cc1occc1-c1nnc(SCC(=O)NCCc2ccccc2)o1	-	-	-	-	-
O=C(COC(=O)CCc1ccccc1)NC1CCS(=O)(=O)C1 (stereo unspecified)	-	-	50.1µM	-	-
COc1ccc(C(=O)NC(=S)NCCO)cc1Br	-	-	45µM	-	-

Screens as filed in PubChem BioAssay.
